Experiment [1] is described as follows: binders of probe aFSTL3 on microarray, primary screen, stem cell growth factor project, biochemical, small-molecule microarray, fluorescence 635/667 (AID 1064).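 Note: measures binding of the biotinylated anti-FSTL3 antibody to printed compounds.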 The conditions noted are these: higher = more signal.
Experiment [2] is described as follows: binders from COS7 lysate, DM2A8 probe, primary screen, torsin A project, cell lysate, small-molecule microarray, fluorescence 635/667 (AID 1065). The conditions noted are these: higher = more signal, COS7 lysate expressing mutant human TOR1A.
The nature of experiment [3]: binders of probe aFGF2 on microarray, primary screen, stem cell growth factor project, biochemical, small-molecule microarray, fluorescence 635/667 (AID 1067).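 Note: measures binding of biotinylated aFGF2 protein to printed compounds on slides; z-score merges feature fluorescence and signal-to-noise across triplicate slides.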 The conditions noted are these: higher = more signal.
Experiment [4] is described as follows: binders of probe aFGF10 on microarray, primary screen, stem cell growth factor project, biochemical, small-molecule microarray, fluorescence 635/667 (AID 1071).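 Note: score merges 667 nm spot intensity and signal to noise from triplicate slides.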 The conditions noted are these: higher = more signal.
Experiment [5] has as its target Neurogenic locus notch homolog protein 2 (Homo sapiens) (UniProt Q04721). Put plainly: Notch2 binders on small-molecule microarrays, primary screen, biochemical, small-molecule microarray, 635 nm fluorescence, stem cell growth factors (AID 1073). To be noted: Notch2 binding, higher = more signal.
For experiment [6], the target named is Pro-neuregulin-1, membrane-bound isoform (Homo sapiens) (UniProt Q02297). Briefly: NRG1 binders on small-molecule microarrays, primary screen, psychiatric disease protein project, biochemical, small-molecule microarray, fluorescence 635/667 (AID 1075).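 Note: score combines 667 nm spot fluorescence with signal to noise.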 The conditions noted are these: NRG1 binding, 635 nm fluorescence, higher = more signal.
Pro-neuregulin-1, membrane-bound isoform (Homo sapiens), sequence (Q02297 whole entry, looked up, the tested form may be a part, canonical isoform): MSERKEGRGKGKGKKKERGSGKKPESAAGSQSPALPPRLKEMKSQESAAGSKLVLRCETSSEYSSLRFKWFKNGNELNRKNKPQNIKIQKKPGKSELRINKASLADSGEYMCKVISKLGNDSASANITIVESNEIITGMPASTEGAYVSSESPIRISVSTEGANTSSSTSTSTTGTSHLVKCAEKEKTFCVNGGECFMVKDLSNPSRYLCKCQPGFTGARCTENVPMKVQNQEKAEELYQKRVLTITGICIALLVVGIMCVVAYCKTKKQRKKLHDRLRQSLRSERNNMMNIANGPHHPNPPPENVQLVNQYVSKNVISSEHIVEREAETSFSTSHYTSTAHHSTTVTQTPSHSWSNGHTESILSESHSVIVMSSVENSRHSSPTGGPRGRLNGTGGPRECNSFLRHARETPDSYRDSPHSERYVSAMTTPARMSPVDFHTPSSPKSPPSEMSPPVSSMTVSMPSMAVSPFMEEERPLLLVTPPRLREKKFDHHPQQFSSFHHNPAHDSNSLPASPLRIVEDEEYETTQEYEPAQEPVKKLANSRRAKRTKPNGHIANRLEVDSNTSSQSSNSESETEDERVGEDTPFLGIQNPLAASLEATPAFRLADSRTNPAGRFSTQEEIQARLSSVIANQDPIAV
Experiment [7] has as its system Neuregulin-1 EGF-like domain. Put plainly: binders of neuregulin-1 EGF-like domain, primary screen, biochemical, small-molecule microarray, 635 nm fluorescence (AID 1081).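 Note: binding of the protein to compounds printed on small-molecule microarray slides.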 To be noted: small-molecule microarray binding, higher = more signal.
Experiment [8] in a line: FRG1 promoter luciferase signal modulators, primary screen, FRG1 inhibition for FSHD, cell-based, C2C12 myotubes, firefly/Renilla luciferase, luminescence (AID 1084). The conditions noted are these: higher = more signal, called active from +8 up or from −8 down.
Experiment [9] is described as follows: binders of probe aFST on microarray, primary screen, stem cell growth factor project, biochemical, small-molecule microarray, fluorescence 635/667 (AID 1086).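 Note: score merges 667 nm fluorescence with signal-to-noise of each printed compound spot.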 The conditions noted are these: higher = more signal.
A short description of experiment [10]: binders of probe aHhip on microarray, primary screen, stem cell growth factor project, biochemical, small-molecule microarray, fluorescence 635/667 (AID 1087).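 Note: score merges spot fluorescence at 667nm with spot signal to noise ratio.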 To be noted: higher = more signal.
The test system of experiment [11] is PRMT1 (protein arginine N-methyltransferase 1). Briefly: PRMT1 binders on small-molecule microarrays, primary screen, biochemical, small-molecule microarray, 635 nm fluorescence (AID 1088).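 Note: binding of Prmt1 protein to compounds spotted on small-molecule microarray slides.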 The conditions noted are these: small-molecule microarray binding, higher = more signal.
Experiment [12] can be described thus: yeast growth modulation, basal conditions, primary screen, YJM789 clinical isolate, OD600, 24 h (AID 1089).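 Note: growth of clinical yeast isolate S. cerevisiae YJM 789 seeded 1000 cells per well; test concentration not given here.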 To be noted: S. cerevisiae YJM789 growth, higher = more signal, called active from +8 up or from −8 down.
Experiment [13] is described as follows: fission yeast growth modulation, primary screen, strain 972, OD600, 24 h, no modulator (AID 1090).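 Note: basal condition with compound alone and no growth modifier present; test concentration not given here.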 To be noted: S. pombe 972 growth, higher = more signal, called active from +8 up or from −8 down.
Experiment [14] is described as follows: S. cerevisiae growth modulation with rapamycin, primary screen, strain BY4716, OD600, 96 h (AID 1091). Note: test concentration not given here. To be noted: higher = more signal, called active from +8 up or from −8 down.
The target in experiment [15] is Torsin-1A-interacting protein 2 (Homo sapiens) (UniProt Q8NFQ8). Briefly: LULL1 binders on small-molecule microarray, primary screen, cell lysate, human LULL1 lysate, 635/667 nm fluorescence (AID 1092).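 Note: score merges per-feature 667 nm fluorescence with signal-to-noise.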 To be noted: hLULL1 lysate binding, 635 nm fluorescence, higher = more signal.
Torsin-1A-interacting protein 2 (Homo sapiens), sequence (Q8NFQ8 whole entry, looked up): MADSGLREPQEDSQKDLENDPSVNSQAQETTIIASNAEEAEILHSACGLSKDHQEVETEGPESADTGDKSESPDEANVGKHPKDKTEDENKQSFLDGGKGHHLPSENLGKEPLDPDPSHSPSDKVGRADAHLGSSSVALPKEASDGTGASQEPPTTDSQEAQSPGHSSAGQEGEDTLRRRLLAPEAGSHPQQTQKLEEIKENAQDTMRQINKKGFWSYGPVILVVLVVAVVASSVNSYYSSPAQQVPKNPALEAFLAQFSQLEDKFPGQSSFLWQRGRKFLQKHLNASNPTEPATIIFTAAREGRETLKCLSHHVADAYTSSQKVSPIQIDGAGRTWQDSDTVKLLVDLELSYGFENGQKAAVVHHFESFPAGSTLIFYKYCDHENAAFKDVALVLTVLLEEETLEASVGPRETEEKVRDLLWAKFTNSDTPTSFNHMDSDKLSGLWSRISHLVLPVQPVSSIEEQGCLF
Experiment [16] in a line: E. coli growth modulation, two-sided OD650, primary screen, E. coli filamentation project, strain DRC41, 24 h (AID 1093).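 Note: MC1000 strain lacking acrAB efflux and sulA so SOS filamentation is blocked; test concentration not given here.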 The conditions noted are these: OD650, 24 h, higher = more signal, called active from +8 up or from −8 down.
The nature of experiment [17]: small-molecule microarray binders of probe aLefty2, primary screen, biochemical, biotinylated probe, 635/667 nm fluorescence (AID 1094).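 Note: score merges spot fluorescence near 667 nm with spot signal-to-noise ratio.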 To be noted: higher = more signal.
Experiment [18] deals with Noggin (protein binding on small-molecule microarray). Briefly: Noggin binders on small-molecule microarray, primary screen, biochemical, 635/667 nm fluorescence (AID 1095).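 Note: score merges 667 nm feature fluorescence with signal to noise over triplicate slides.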 To be noted: 635 nm fluorescence, higher = more signal.
For experiment [19], the target named is Neurogenic locus notch homolog protein 3 (Homo sapiens) (UniProt Q9UM47). Briefly: NOTCH3 binders on small-molecule microarray, primary screen, biochemical, 635/667 nm fluorescence (AID 1096). To be noted: NOTCH3 binding, 635 nm fluorescence, higher = more signal.
Neurogenic locus notch homolog protein 3 (Homo sapiens), sequence (Q9UM47 whole entry, looked up): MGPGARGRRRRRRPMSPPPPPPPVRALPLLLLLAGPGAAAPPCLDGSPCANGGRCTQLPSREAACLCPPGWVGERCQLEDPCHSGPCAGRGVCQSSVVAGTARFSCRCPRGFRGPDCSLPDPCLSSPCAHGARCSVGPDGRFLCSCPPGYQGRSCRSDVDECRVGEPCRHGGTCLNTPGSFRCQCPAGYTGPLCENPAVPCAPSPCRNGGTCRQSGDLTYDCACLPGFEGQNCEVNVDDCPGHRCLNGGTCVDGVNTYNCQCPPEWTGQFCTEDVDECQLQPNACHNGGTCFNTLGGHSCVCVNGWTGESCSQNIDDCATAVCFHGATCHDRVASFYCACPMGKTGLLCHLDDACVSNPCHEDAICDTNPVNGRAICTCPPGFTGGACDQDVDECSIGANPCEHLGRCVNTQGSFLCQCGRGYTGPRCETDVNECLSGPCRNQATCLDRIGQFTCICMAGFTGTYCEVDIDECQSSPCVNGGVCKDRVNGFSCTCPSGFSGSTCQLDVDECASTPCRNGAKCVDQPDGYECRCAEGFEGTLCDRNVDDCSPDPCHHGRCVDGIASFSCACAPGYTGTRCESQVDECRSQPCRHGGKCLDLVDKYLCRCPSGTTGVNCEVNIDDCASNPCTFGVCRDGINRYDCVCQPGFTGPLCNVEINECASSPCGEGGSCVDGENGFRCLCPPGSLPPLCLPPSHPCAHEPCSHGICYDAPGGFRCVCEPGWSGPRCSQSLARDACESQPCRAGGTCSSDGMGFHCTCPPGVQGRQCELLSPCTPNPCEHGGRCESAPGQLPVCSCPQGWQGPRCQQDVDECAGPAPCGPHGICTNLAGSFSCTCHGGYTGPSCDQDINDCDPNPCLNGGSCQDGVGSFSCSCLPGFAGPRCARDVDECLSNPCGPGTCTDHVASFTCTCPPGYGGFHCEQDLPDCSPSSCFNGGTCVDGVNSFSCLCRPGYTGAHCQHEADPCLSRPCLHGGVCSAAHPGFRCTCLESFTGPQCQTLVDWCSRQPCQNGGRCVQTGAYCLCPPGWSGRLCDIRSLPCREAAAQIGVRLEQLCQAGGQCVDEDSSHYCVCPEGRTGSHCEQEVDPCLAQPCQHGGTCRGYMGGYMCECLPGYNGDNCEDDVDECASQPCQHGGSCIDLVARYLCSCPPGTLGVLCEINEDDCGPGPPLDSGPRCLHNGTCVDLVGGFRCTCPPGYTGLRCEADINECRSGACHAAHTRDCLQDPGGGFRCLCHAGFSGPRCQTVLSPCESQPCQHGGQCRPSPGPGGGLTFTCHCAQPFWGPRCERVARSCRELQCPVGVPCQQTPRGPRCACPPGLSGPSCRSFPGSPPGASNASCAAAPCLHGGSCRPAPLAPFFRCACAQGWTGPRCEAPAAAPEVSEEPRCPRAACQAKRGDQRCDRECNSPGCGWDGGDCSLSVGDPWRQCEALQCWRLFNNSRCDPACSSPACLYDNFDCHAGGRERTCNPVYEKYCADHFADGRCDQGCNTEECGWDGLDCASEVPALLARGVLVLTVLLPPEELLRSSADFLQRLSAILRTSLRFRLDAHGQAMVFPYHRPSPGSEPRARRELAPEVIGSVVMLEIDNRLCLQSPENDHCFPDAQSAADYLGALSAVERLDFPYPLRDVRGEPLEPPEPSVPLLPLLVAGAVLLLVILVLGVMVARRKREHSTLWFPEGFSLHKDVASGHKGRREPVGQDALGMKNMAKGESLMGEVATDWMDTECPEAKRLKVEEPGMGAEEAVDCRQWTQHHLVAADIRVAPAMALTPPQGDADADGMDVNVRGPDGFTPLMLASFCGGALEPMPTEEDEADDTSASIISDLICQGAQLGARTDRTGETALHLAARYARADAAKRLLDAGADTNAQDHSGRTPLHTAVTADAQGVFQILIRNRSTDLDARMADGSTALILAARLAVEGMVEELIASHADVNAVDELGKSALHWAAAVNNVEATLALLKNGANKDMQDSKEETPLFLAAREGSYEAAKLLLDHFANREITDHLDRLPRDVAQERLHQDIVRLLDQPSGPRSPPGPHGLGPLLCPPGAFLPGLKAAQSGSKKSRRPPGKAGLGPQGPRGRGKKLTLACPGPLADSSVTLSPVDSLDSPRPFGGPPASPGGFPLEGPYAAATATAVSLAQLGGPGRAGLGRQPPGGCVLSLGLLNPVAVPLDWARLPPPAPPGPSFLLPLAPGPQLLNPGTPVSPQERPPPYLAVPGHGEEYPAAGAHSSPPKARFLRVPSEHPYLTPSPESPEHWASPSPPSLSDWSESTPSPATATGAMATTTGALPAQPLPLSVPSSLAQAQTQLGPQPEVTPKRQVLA
Experiment [20] in a line: small-molecule microarray binders of probe aEGFR, primary screen, biochemical, biotinylated probe, 635/667 nm fluorescence (AID 1097).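 Note: probe is a biotinylated anti-EGFR antibody binding compounds printed on slides; score combines fluorescence near 667 nm and signal to noise of each spot.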 To be noted: higher = more signal.

The record followed here is PubChem BioAssay.

Calls of active or inactive are those of the source.

`CC(C)[C@H]1COC(=O)N1C(=O)[C@H]1[C@@H](c2ccccc2)N(c2ccccc2)O[C@@H]1C`: the composite z-score in experiment [1] is -0.385; in [2], 0.182; in experiment [3], -0.204; in experiment [4], 0.488; in experiment [5] it was 1.14; in experiment [6] it was 0.182. The composite z-score in [7] was 0.974; in [9], 0.301; in experiment [10] it was -0.367; in [11], 0.842; in experiment [15] it was 1.29; in experiment [17], -0.0023. Moreover, the composite z-score in experiment [18] was 0.403; in [19], 0.757; in experiment [20], -0.12. Further, the z-score is -0.803 (inactive) in experiment [8]; -0.384 (inactive) in experiment [12]; -2.87 (inactive) in experiment [13]; 0.0611 (inactive) in experiment [14]; 0.874 (inactive) in [16].

Turning to `CN1C(=O)C2C=CC(C(O)C(c3ccccc3)c3ccccc3)N(Nc3ccccc3)C2C1=O` (stereo not given), the composite z-score is -0.0907 in [1]; 0.403 in [2]; 0.0814 in experiment [3]; 0.868 in experiment [4]; 1.48 in [5]; 1.94 in [6]. Also, the composite z-score in experiment [7] is 1.21; in experiment [9] it was 1.37; in [10], -0.131; in [11], 1.55; in [15], 3.46; in [17] it was 0.0336. The figures for the composite z-score in experiment [18], in experiment [19] and in experiment [20] were -0.152, 1.05 and 0.0209, respectively. The z-score in experiment [8] is -0.704 (inactive); in experiment [12], -0.272 (inactive); in [13], -0.346 (inactive); in [14], -0.125 (inactive); in experiment [16], -1.7 (inactive).

With `CC(C)(C)OC(=O)CC[C@@]1(C(N)=O)N=C(c2ccc(OCCCO)cc2)O[C@@H]1c1ccccc1N=[N+]=[N-]`, the composite z-score in experiment [1] is 0.0551; in experiment [2] it was 1.86; in [3], 0.0354; in experiment [4], 1.23; in [5], 1.46; in experiment [6], 0.798. For the same compound, the composite z-score in experiment [7] is 1.36; in experiment [9], 0.18; in experiment [10] it was -0.0645; in experiment [11] it was 1.16; in [15], 3.41; in [17], 0.0539. Besides, the results for the composite z-score in experiment [18], in experiment [19] and in [20] were 0.465, 0.976 and -0.019, respectively. For the same compound, the z-score was 3.06 (inactive) in experiment [8]; 0.745 (inactive) in experiment [12]; -0.86 (inactive) in experiment [13]; -0.579 (inactive) in experiment [14]; 0.77 (inactive) in experiment [16].

For the compound `COCCOC(=O)N1C(=O)[C@@]2(c3cc(C#Cc4ccc(OC)cc4)ccc31)[C@H](c1ccc(O)cc1)N1[C@H](c3ccccc3)[C@H](c3ccccc3)OC(=O)[C@H]1[C@@H]2C(=O)N1CCN(c2ncccn2)CC1`, the composite z-score in experiment [1] is -0.867; in [2], 0.47; in experiment [3], -0.0225; in [4], 0.381; in experiment [5], 0.846; in [6] it was 0.467. Besides, the composite z-score in experiment [7] is 1.13; in experiment [9], 0.619; in [10] it was -0.132; in experiment [11] it was 1.52; in experiment [15] it was 2.44; in experiment [17], 0.047. Also, the composite z-score in [18] came to 0.52; in experiment [19], 0.258; in experiment [20], 0.0746. Moreover, the z-score was -0.431 (inactive) in experiment [8]; 1.56 (inactive) in [12]; 1.16 (inactive) in experiment [13]; 2.83 (inactive) in experiment [14]; 1.15 (inactive) in [16].

For the compound `CCOC(=O)C1=CC[C@@H](c2ccccc2)N(S(=O)(=O)c2ccc(C)cc2)[C@H]1c1ccc(C#N)cc1`, the composite z-score in [1] is -0.0221; in [2], 0.381; in experiment [3] it was 0.054; in experiment [4] it was 0.359; in experiment [5] it was 1.43; in experiment [6], 1. The composite z-score is 1.01 in experiment [7]; 0.832 in [9]; -0.161 in experiment [10]; 0.852 in experiment [11]; 2.73 in experiment [15]; 0.0163 in [17]. Moreover, the values for the composite z-score in experiment [18], in experiment [19] and in experiment [20] were -0.232, 1.11 and 0.136, respectively. In addition, the z-score is -1.59 (inactive) in experiment [8]; -0.624 (inactive) in experiment [12]; 0.553 (inactive) in experiment [13]; 1.18 (inactive) in [14]; -0.883 (inactive) in experiment [16].
